Several values for one entry are separate records, joined by “and”; a condition that tells them apart may be missing. Identical values can stand only once.
molecular target: Left-right determination factor 2 (Homo sapiens) (UniProt O00292); test: small molecules binding LEFTY2 protein – biochemical, small-molecule microarray, 635 nm fluorescence scan, primary screen (AID 1110); settings: higher = more signal
Sequence (O00292 whole entry, looked up): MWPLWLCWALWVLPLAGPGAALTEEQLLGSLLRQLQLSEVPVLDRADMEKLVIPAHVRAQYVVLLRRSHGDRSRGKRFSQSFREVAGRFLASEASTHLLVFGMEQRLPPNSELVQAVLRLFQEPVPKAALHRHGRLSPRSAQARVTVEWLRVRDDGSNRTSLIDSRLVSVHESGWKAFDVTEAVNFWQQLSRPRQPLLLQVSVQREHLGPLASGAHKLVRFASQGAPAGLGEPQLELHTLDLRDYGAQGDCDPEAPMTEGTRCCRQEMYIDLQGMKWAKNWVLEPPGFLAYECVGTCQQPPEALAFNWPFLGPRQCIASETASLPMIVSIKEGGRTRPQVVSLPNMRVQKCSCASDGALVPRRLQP

| SMILES | composite z-score |
| --- | --- |
| CC(CO)N1C(=O)[C@@H]2C3C(=O)OCCC=C[C@H]3OC23C=CCN(CCN2CCOCC2)C(=O)[C@@H]13 (some centres undefined) | -0.346 and 0.398 |
| COC(=O)C1=C(C)N(Cc2ccccc2)C2=C(C(C)=O)[C@H](c3ccccc3)[C@@](O)(C(=O)OC)C(=O)N2[C@@H]1c1ccccc1 | 0.64 and -0.705 |
| CC(C)=NOC[C@@H](O)COCc1ccco1 | -0.168 |
| C[C@@H]1CC[C@H]2C(=O)NC[C@@H](O)CN2[C@H]1c1ccc(Br)cc1 | -0.0095 and 0.204 |
| CCOC(=O)[C@@H]1CC2O[C@]23C[C@@H]1C(=O)N1CCC[C@@H]1[C@H]3O[Si](C)(C)C(C)(C)C (some centres undefined) | -0.125 and 0.446 |
| C[N+](C)(C)CCCCNC(=O)[C@H]1C[C@H]2C(=O)N[C@@H](CCCC[N+](C)(C)C)C(=O)N2[C@H]1c1ccc(O)cc1 | 1.41 and 1.47 |
| CC(C)[Si]1(C(C)C)OCc2cc(CCCc3cc4c(c(CCc5ccccc5)n3)[Si](C(C)C)(C(C)C)OC4)nc(CCc3ccccc3)c21 | 0.0155 and 0.497 |
| COC(=O)C1=C(C)N(Cc2ccccc2)C2=C3C(=O)N(c4ccccc4)C(=O)[C@@H]3[C@@](O)(C(=O)OC)C(=O)N2[C@@H]1c1ccccc1 | 0.269 and 0.49 |
| CO[C@H]1COC(=O)CC=C[C@H](C)[C@H](OC)COC(=O)[C@@H](C)COC(=O)CC=C[C@@H]1C | 0.953 and 0.546 |
| C=CCN(C(=O)C1N(c2ccc(CCO)cc2)C(=O)C2C(C(=O)O)C3C=CC21O3)c1ccc(OC)cc1 (centres undefined) | -1.59 and -1.27 |
| COC(=O)[C@@]1(Cc2ccc(F)cc2)[C@H]2c3cc(C(=O)N4CCCC4)n(Cc4c(CO)[nH]cc(C)c4=O)c3C[C@H]2CN1C(=O)c1ccccc1 | -0.0537 and -0.837 |
| CC(CO)N1C(=O)[C@@H]2C3C(=O)OCCC=C[C@H]3OC23C=CCN(c2ccc(Cl)cc2)C(=O)[C@@H]13 (some centres undefined) | -0.905 and -1.03 |
| C=CCN(CCCC)C(=O)C(c1cccs1)N(C(=O)/C=C\C(=O)O)c1c(Cl)cccc1CO (centres undefined) | -3.75 and -3.83 |
| CCOC(=O)C[C@H]1[C@H](OC(=O)c2ccccc2-c2ccccc2)[C@@H](NC(=O)c2ccccc2)c2cc(OCCCO)ccc2N1C(=O)c1ccc2ccccc2n1 | 0.668 and 0.619 |
| C=CCN(C(=O)C1N(c2c(Cl)cccc2CO)C(=O)C2C(C(=O)O)C3C=CC21O3)C(C)(C)C (centres undefined) | -2.64 and -2.81 |
| C#CCCCON=C1C[C@@H](O)[C@@H](O)[C@@H]2[C@@H]3C(=O)N(C4CCCCC4)C(=O)[C@@H]3CC[C@H]12 | 0.16 |
| C=CCN(CCCC)C(=O)C1N(c2ccc(CCO)cc2)C(=O)C2C(C(=O)O)C3C=CC21O3 (centres undefined) | -2.86 and -4.53 |
| C=CCN(C(=O)C1N(c2c(Cl)cccc2CO)C(=O)C2C(C(=O)O)C3C=CC21O3)c1ccc(OC)cc1 (centres undefined) | -2.79 and -1.79 |
| CON(C)C(=O)c1nnc2c3ccccc3n(S(=O)(=O)c3ccc(C)cc3)c2n1 | 0.755 and 0.321 |
| CCCC[C@@H]1CN2[C@H](c3ccc(Br)cc3)[C@@H](C)CC[C@H]2C(=O)O1 | 0.189 and 0.327 |

| SMILES | composite z-score |
| --- | --- |
| C=CCN(CCCCC)C(=O)C1N(c2ccc(CCO)cc2)C(=O)C2C(C(=O)O)C3C=CC21O3 (centres undefined) | -2.25 and -3.05 |
| C=CCN(Cc1ccccc1)C(=O)C1N(C(C)(C)CO)C(=O)C2C(C(=O)O)C3C=CC21O3 (centres undefined) | -2.75 and -1.49 |
| O=C1C[C@]2(c3ccc([N+](=O)[O-])cc3)C(=O)N(Cc3ccccc3)c3cc(CO)ccc3[C@H]2N1C1CCCCC1 | -1.1 and 0.586 |
| C=CCN(Cc1ccccc1)C(=O)C(c1cccs1)N(C(=O)/C=C\C(=O)O)c1c(Cl)cccc1CO (centres undefined) | -0.682 and -3.86 |
| CCOC(=O)c1ccc(NC(=O)O[C@H]2[C@H](OC(=O)Nc3ccccc3)[C@@H](OC(=O)Nc3ccccc3)[C@@H](OC)O[C@@H]2CO)cc1 | 0.772 and 0.53 |
| C=C(C)C(=O)OC[C@@H]1CN2[C@@H](CC[C@@H](C)[C@@H]2c2ccc(Br)cc2)C(=O)O1 | 0.891 |
| CC(CO)N1C(=O)[C@@H]2C3C(=O)OCCC=C[C@H]3OC23C=CCN(Cn2nnc4ccccc42)C(=O)[C@@H]13 (some centres undefined) | -0.985 and -0.403 |
| O=C(NN=C1C[C@@H](O)[C@@H](O)[C@@H]2[C@@H]3C(=O)N(Cc4ccc5c(c4)OCO5)C(=O)[C@@H]3CC[C@H]12)OCc1ccccc1 | 0.227 |
| COC(=O)[C@@]1(Cc2ccc(OC)cc2)[C@H]2c3cc(C(=O)N(C)C)n(Cc4ccc(O)c(OC)c4)c3C[C@H]2CN1C(=O)c1ccccc1 | -0.3 and -0.586 |
| O=C1NC(=O)C2C1C=CC(C(O)c1ccc([N+](=O)[O-])cc1)N2Nc1ccc(Cl)cc1Cl (centres undefined) | -0.176 and -0.0882 |
| CC(C)=CCCC(C)=CCON=C1C[C@@H](O)[C@@H](O)[C@@H]2[C@@H]3C(=O)N([C@@H](C)c4ccccc4)C(=O)[C@@H]3CC[C@H]12 | 0.773 |
| COC(=O)C1=C(C)N(Cc2ccccc2)C2=C3C(=O)CCC[C@@H]3[C@@](O)(C(=O)OC)C(=O)N2[C@@H]1c1ccccc1 | 0.278 and 0.372 |
| CCCC[C@@H]1CN2[C@@H](CC[C@@H](C)[C@@H]2c2ccc(Br)cc2)C(=O)O1 | 0.379 and 0.292 |
| CCN1C(=O)[C@H]2[C@H]3[C@H](O)[C@H](O)CC(=NOC)[C@@H]3CC[C@H]2C1=O | 0.256 |
| CC(C)OC(=O)C=C1C[C@@H](c2cccc(C(F)(F)F)c2)O[C@@H](c2cccc(C(F)(F)F)c2)O1 | -0.906 and -0.656 |
| CC(C)=NO[C@@H](C)c1cc(-c2c(C)cc(C)cc2C)no1 | 0.192 |
| C=CCN(C(=O)C1N(CCOCCO)C(=O)C2C(C(=O)O)C3C=CC21O3)c1ccc(OC)cc1 (centres undefined) | -2.03 and -2.77 |
| C=CCN(C(=O)C(c1cccs1)N(CCOCCO)C(=O)/C=C\C(=O)O)c1ccc(OC)cc1 (centres undefined) | 0.0612 and -1.47 |
| C=CCN(Cc1ccccc1)C(=O)C(c1cccs1)N(C(=O)/C=C\C(=O)O)c1ccc(CCO)cc1 (centres undefined) | -2.74 and -3.22 |
